# EBV LMP1 NFkB: EBV LMP1-driven NF-kappaB luciferase reporter inhibitors, primary screen, cell-based, luminescence, single point. LMP1-induced NF-kappaB luciferase reporter cells. inhibition, % at 12.5 µM. hit rate 0.69% among 350,000; in the data active means inhibition above about 41%; inconclusive means no clear call, values can overlap the other calls;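 further: 0% = neutral control wells and 100% = reference inhibitor control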
# Shn3 inh set2: reduction of Shn3 3'UTR firefly luciferase signal, primary screen, Schnurri-3 inhibitor project, cell-based, Clone20 osteoblasts, set 2; hit rate 0.52% among 360,000; inhibition, % at 12.5 µM; Clone20 osteoblast Shn3 3'UTR firefly luciferase, 24 h; AID 588674, 2011;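 active means mean inhibition of at least 75% with every replicate also reaching 75%; inconclusive means mean inhibition at least 75% but some replicate below; inactive means mean inhibition below 75%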;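 further: 0% = median of neutral control wells and 100% = pilot-screen positive control compound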
# Env fusion inh: inhibitors of HIV-1 Env-driven cell-cell fusion, primary screen, HeLa-JRFL effector, CEM21 target cells, luciferase. inhibition, % at 12.3 µM. AID 651610, 2012. hit rate 1.1% among 360,000;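 active means mean replicate inhibition score of at least 50 and every replicate individually at or above 50; inconclusive means only one of the two criteria met; inactive means mean below 50 and not all replicates reaching 50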;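 further: 0% = plate neutral controls and 100% = maraviroc near 300 nM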
# PAX8 reporter: inhibitors of PAX8-driven TPO luciferase reporter, primary screen, RMG-I cells, single concentration; inhibition, % at 12.6 µM; SteadyGlo, 24 h; hit rate 1.2% among 360,000;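 active means mean replicate inhibition at least 60% with every replicate also reaching 60%; inconclusive means only one of the two criteria is met; inactive means mean below 60% and not all replicates reaching 60%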;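 further: luciferase light reporting Pax8 driven TPO promoter activity; plate controls were median of neutral control wells for no effect and mitoxantrone controls for full effect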
# NSD2 HMT inh: NSD2 histone methyltransferase inhibitors, primary screen, biochemical, AlphaScreen, single concentration, set 2. AID 743445, 2014. NSD2 peptide methylation, 120 min. hit rate 0.54% among 310,000. inhibition, % at 12.5 µM; in the data active means inhibition above about 50%
# Glyco luc inh: increase of ERlucT glycosylation luciferase signal, primary screen, N-linked glycosylation inhibitor project, D54 ERlucT cells, luminescence, set 2; D54 ERlucT glycosylation luciferase reporter, 24 h; percent of 100 nM tunicamycin response; reporter increase, % at 12.5 µM; hit rate 0.23% among 360,000; AID 588692, 2011;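 active means mean luciferase reporter signal, scaled so untreated is 0 and the glycosylation-blocking control 100, at or above a set limit in every replicate; inconclusive means mean reaches the limit but not every replicate does; inactive means mean below the limit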;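 further: luciferase carries N-glycosylation sites so blocking glycosylation raises the light; 0% = median of neutral control wells and 100% = median of 100 nM tunicamycin wells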
# * = called active by the depositor; ? = inconclusive; . = no result shown; [ ] = another dose, or the depositor's remark. Compounds with a hit are over-represented: about 2.8% of the library has one in this group of screens.
SMILES,EBV LMP1 NFkB,Shn3 inh set2,Env fusion inh,PAX8 reporter,NSD2 HMT inh,Glyco luc inh
O=C(CCN1CCC(c2ccccc2)C1)c1ccc2c(c1)OCCO2 (stereo not given),82*,11,3,76*,.,1
Cc1ccc(S(=O)(=O)Nc2ccc3c(c2)C(=O)N([C@@H](C)CO)C[C@H](C)[C@@H](CN(C)Cc2ccccc2)O3)cc1,.,.,-4[16.7 µM],1,.,.
COc1cccc(C(=O)O/N=C(\N)c2ccccn2)c1OC,52*,18,-2,3,-5,-15
C[C@@H]1CCCCO[C@@H](CN(C)C(=O)C2CCCCC2)[C@H](C)CN([C@@H](C)CO)C(=O)c2cc(NS(=O)(=O)c3ccc(F)cc3)ccc2O1,.,.,-92[16.7 µM],-15,.,.
O=C(c1ccc(Cl)c(S(=O)(=O)N2CCCCCC2)c1)N1CCN(c2ccccn2)CC1,2,19,63*,.,2,-4
O=C(CCl)Nc1cc2[nH]c(=O)[nH]c2cc1Br,3,-26,4,91*,1,5
CN(Cc1ccccc1)c1nc(N)c([N+](=O)[O-])c(NCc2ccccc2)n1,72*,10,.,.,1,-5
C[C@@H]1CCCCO[C@@H](CN(C)S(=O)(=O)c2ccc(F)cc2)[C@H](C)CN([C@@H](C)CO)C(=O)c2cc(NC(=O)Nc3ccc(F)cc3)ccc2O1,.,.,-21[16.7 µM],38,.,.
O=C(C[C@@H]1C=C[C@@H](NC(=O)c2cccc(F)c2)[C@@H](CO)O1)NCCN1CCCC1,.,.,-16[16.7 µM],-20,.,.
COC(=O)[C@@]1(Cc2ccccc2)[C@H]2C(=O)N(Cc3ccccc3)C(=O)[C@H]2[C@H]2CN=C(SCc3ccc(C#N)cc3)N21,16,21,69*,34,.,-2
O=C(CSc1nc2ncccc2[nH]1)N1CCOCC1,.,.,.,.,-4,.
C#CCN(C[C@@H]1[C@@H](OC(=O)NCCCCCC)[C@@H](OC(=O)NCCCCCC)Cn2c(=O)ccc(=O)n21)S(=O)(=O)c1ccc(C)cc1,90*,81,-3,113*,.,-20
Cc1cc2c(=O)n(Cc3ccco3)c(SCC(=O)c3ccc(Cl)s3)nc2s1,9,83,76*,.,2,-8
COc1ccc(NC(=O)Nc2ccc3c(c2)C(=O)N([C@@H](C)CO)C[C@H](C)[C@H](CN(C)Cc2ccc4c(c2)OCO4)OCCCC[C@H](C)O3)cc1,.,.,83*[16.7 µM],-1,.,.
CCCOc1ccc2ccccc2c1/C=N/n1cnnc1,-2,13,91*,.,.,5
Cc1ccc(N/C(N)=N/c2nc3c(c(=O)[nH]2)CCCC3)c(C)c1,-5,9,-63,.,.,16
CNc1ncnc(Sc2nc(N)nc3nc[nH]c23)c1[N+](=O)[O-],0,-3,21,95*,2,18
Cc1cc(=O)n(C)c2ccccc12,-4,-8,13,-12,-8,4
COc1cc(/C=N/NS(=O)(=O)c2ccc3ccccc3c2)ccc1OCc1ccc(C(=O)O)cc1,67*,32,50,84*,9,-6
COc1ccc(S(=O)(=O)N2CCN(c3cc(-c4ccccc4)nc4ncnn34)CC2)cc1,-13,87*,.,.,-3,1
O=C(CNC(=O)c1ccccc1)N/N=C/c1cc(Br)ccc1O,-30,?,.,52,-4,-4
CC(C)C[C@@H](CN1CCC[C@H]1CN1C(=O)C(=O)NC[C@@H]1Cc1ccccc1)N1C[C@H](Cc2ccccc2)N(CC2CCCCCC2)C(=O)C1=O,.,.,-8,65*,.,.
C[C@@H]1CCCCO[C@H](CN(C)Cc2ccc3c(c2)OCO3)[C@H](C)CN([C@@H](C)CO)C(=O)c2cc(NC(=O)Nc3ccc4c(c3)OCO4)ccc2O1,.,.,14[16.7 µM],33,.,.
CCOC(=O)[C@H]1[C@H]2COc3ccc(C)cc3[C@@H]2N2C(=O)c3cc(OC)c(OC)cc3NC(=O)[C@@]12C,-9,-37,-7,-14,.,9
COc1cccc(/C=N/Nc2ncccc2[N+](=O)[O-])c1OC,59*,.,?,35,-2,-19
SMILES,EBV LMP1 NFkB,Shn3 inh set2,Env fusion inh,PAX8 reporter,NSD2 HMT inh,Glyco luc inh
C[C@@H]1CN([C@@H](C)CO)C(=O)c2cc(NC(=O)Nc3ccc(F)cc3)ccc2O[C@@H](C)CCCCO[C@H]1CN(C)Cc1ccc2c(c1)OCO2,.,.,18[16.7 µM],3,.,.
CCS(=O)(=O)N1CC(=O)N2[C@H](CO)[C@@H](c3ccc(C#CC4CC4)cc3)[C@@H]2C1,.,.,.,6,.,.
COc1ccc(C23CC4CC(CC(C4)C2)C3)cc1C(=O)NCCN(C)C,0,-36,-6,36,6,-4
Cc1ccc(NC(=O)C(Nc2ccccc2)c2ccccc2)cc1 (stereo not given),1,11,-10,-9,1,5
O=C(N/N=C/c1c(O)ccc2ccccc12)c1cccc(C(F)(F)F)c1,26,69,-325,70*,0,-9
Nc1cc(N)nc(SCC(=O)c2ccc3c(c2)NC(=O)CO3)n1,44*,-2,4,-3,-4,0
O=C(O)C[C@H]1CC[C@H](NC(=O)c2ccncc2)[C@H](CO)O1,.,.,-31[16.7 µM],1,.,.
COC(=O)[C@@]12CCCCN1[C@H](c1ccc(-c3ccc(Cl)c(Cl)c3)cc1)[C@H]1C(=O)N(C)C(=O)[C@H]12,-1,18,17,-11,.,-6
Cc1ccc(S(=O)(=O)Nc2ccc3c(c2)C(=O)N([C@H](C)CO)C[C@H](C)[C@H](CN(C)C(=O)Nc2cccc4ccccc24)O3)cc1,.,.,8[16.7 µM],-2,.,.
Oc1ccc(/C=N/Nc2cc(N3CCCC3)nc(N3CCCC3)n2)cc1O,-19,-2,8,37,110*,1
Cc1ccc(C(=O)Nc2ccc(Cl)cn2)cc1,28,-30,.,.,0,-11
COCC(=O)NC[C@H]1[C@H](c2ccccc2)[C@@H](CO)N1C(C)=O,.,.,.,-19,.,.
CCOc1ccc(C(=O)Nc2cccc(C(=O)O)c2C)cc1Cl,15,8,60*,36,-3,-13
Cn1c(=O)c2c(nc(NCc3ccco3)n2C)n(C)c1=O,-10,0,.,.,-3,3
COc1ccc(-c2ccc3c(c2)[C@@H]2[C@@H](CCN2C(=O)NC2CCCCC2)[C@H](CO)N3C)cc1,.,.,.,82*,.,.
O=C(Nc1nc(-c2ccccn2)cs1)c1ccc(F)c(S(=O)(=O)N2CCOCC2)c1,26,94*,42,84*,-1,-7
COc1ccc(N(Cc2cc3cc(OC)ccc3[nH]c2=O)S(=O)(=O)c2ccc(NC(C)=O)cc2)cc1,33,7,17,91*,-2,-8
C=CCN=C1CCCc2c1[nH]c1ccc(C)cc21,1,-24,62*,2,9,4
Cc1ccc(NC(=O)C(C)OC(=O)CCNS(=O)(=O)c2ccc(C)cc2)cc1 (stereo not given),-9,-14,.,70*,-3,2

# From PubChem
